In PubChem BioAssay AID485314 (National Center for Advancing Translational Sciences (NCATS), 2010) one finds Potency data, which are given here for 99 compounds.

Screen size: about 340,000 compounds; about 4,500 (1.3%) were called active. A call without a number means that no potency is given here. Roughly 5% stayed inconclusive and do not appear here. Calls follow the shape of the dose curve; as a rule, active = well fitted inhibition curve with a large enough effect; inconclusive = small, poorly fitted or top-dose-only effect, or another doubt; inactive = no such curve, though single readings can be large or run the other way. The sample as a whole holds a higher share of actives than the screen did.
Potency is read from the fitted curve at half-maximal effect.

The target in this assay is DNA polymerase beta (Homo sapiens) (UniProt P06746). The assay can be described thus: qHTS Assay for Inhibitors of DNA Polymerase Beta. The settings on record: Pol beta primer extension/strand displacement, fluorescence kinetic; series mostly up to 114 µM. The method in brief: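 Reaction started by 50 nM substrate onto compound-treated Pol beta (10 nM, 15 min preincubation, room temperature); plates read at 0 min and 10 min. Normalized concentration-effect data fitted by four-parameter Hill equation.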
A general note: In qHTS, concentration-response curves come from the screen itself.
As to `CCc1ccc(N(CC)C(=O)CCn2cnc3onc(-c4ccc(F)cc4)c3c2=O)cc1`, the Potency entry was “inactive”.

On to `CCCCCn1c(=O)[nH]c2cc(C(=O)NCCN(C)CCCC)ccc2c1=O`, for which the Potency result is “inactive”.

For the compound `Cc1cnc(C(=O)N2CCCC(C(=O)c3ccc(C(F)(F)F)cc3)C2)cn1` (centres undefined), the Potency was 14.1 µM (active).

In the case of `O=C(O)c1cc(Cl)c(Cl)cc1C(=O)Nc1cccc2ncccc12`, the Potency result was “inactive”.

In the case of `CC(C)C(=O)Nc1nc2c(s1)CC(C(C)(C)C)CC2` (centres undefined), the Potency entry is “inactive”.

Turning to `O=C(CSc1nnc2scc(-c3ccc(F)cc3)n12)NCc1ccco1`, the Potency entry is “inactive”.

For the compound `CC(=O)c1ccc(S(=O)(=O)N2CCN(C(=O)/C=C/c3ccc4ccccc4n3)CC2)cc1`, the Potency is 11.2 µM (active).

Consider `CCn1c(C)c(C)c2cc(C(=O)NCCc3cc(OC)ccc3OC)ccc21`, for which the Potency entry was “inactive”.

Turning to `COc1cc(OC)cc(C(=O)Nc2c(C(=O)Nc3ccc(F)cc3)oc3ccccc23)c1`, the Potency result is “inactive”.

Take `COCC(=O)N1CCCC(C(=O)c2ccc(C(F)(F)F)cc2)C1` (centres undefined): the Potency entry was “inactive”.

For the compound `O=C(CCCCCN1C(=O)c2cccc3cccc(c23)C1=O)NCc1ccco1`, the Potency entry is “inactive”.

For the compound `COc1ccc(OCc2nnc3n2N=C(c2ccccc2)C(CC(=O)O)S3)cc1` (centres undefined), the Potency was 22.4 µM (active).

As for `O=C(Cn1cnc2ccccc21)N/N=C/c1ccco1`, the Potency entry is “inactive”.

For the compound `Cc1ccc(-n2nc(C)c(C(=O)O)c2-n2cccc2)cc1`, the Potency was 12.6 µM (active).

Turning to `Cc1ccc(NC(=O)COc2ccc(/C=N\NC(=O)c3cccnc3)cc2)cc1C`, the Potency result is “inactive”.

Turning to `CCC(=O)Nc1cccc(-c2nc3cc(C)ccc3o2)c1`, the Potency entry is “inactive”.

As to `Nc1[nH]c(=S)nc2nc(-c3ccccc3)c(-c3ccccc3)nc12`, the Potency is 22.4 µM (active).

For `COc1ccc(OC)c(NC(=O)/C=C/c2ccc(C)o2)c1`, the Potency result is “inactive”.

For the compound `Cc1c(C(=O)NCc2ccccc2Br)oc2ccc3c(c12)C(=O)CC(C)(C)O3`, the Potency result is “inactive”.

For the compound `C/C=C(/C)C(=O)Nc1cccc(C2=NOC3(C2)C[C@@H](C(N)=O)N(C(=O)C2(C)CC2)C3)c1` (some centres undefined), the Potency result was “inactive”.

`Cc1ccsc1-c1cc(C(=O)O)c2c(ccc3ccccc32)n1`: the Potency result is “inactive”.

With `CC(C)(C)C(=O)CSc1nc2ccccc2o1`, the Potency entry is “inactive”.

With `COc1ccc(-c2nc3c(c(SCC(=O)Nc4ccc(C(=O)O)cc4)n2)Cc2ccccc2O3)cc1`, the Potency is 2.24 µM (active).

Regarding `CC(C)c1ccc(S(=O)(=O)Nc2ccc(O)c(Sc3nc4ccccc4s3)c2)cc1`, the Potency entry is “inactive”.

For `COc1cccc(NC(=O)c2ccc3nc(CCc4ccccc4)oc3c2)c1`, the Potency entry is “inactive”.

Regarding `C=CCn1c(CSc2nc3ccccc3s2)nnc1SCC(=O)NCc1ccco1`, the Potency was 39.8 µM (active).

For `COc1cc(OC)c(NC(=O)Cc2ccc(-n3c(C)nc4cccnc43)cc2)cc1Cl`, the Potency result is “inactive”.

Regarding `COc1ccc(-c2noc(-c3ccc(N4CCN(c5ccccc5)CC4)c([N+](=O)[O-])c3)n2)cc1OC`, the Potency is 89.1 µM (active).

In the case of `O=C(O)C1=C[C@H](c2cccs2)C[C@H](OCCCCO)O1`, the Potency result was “inactive”.

For the compound `c1ccc(CSc2nnc(-c3ccco3)c(-c3ccco3)n2)cc1`, the Potency is 7.94 µM (active).

As to `COc1cccc(S(=O)(=O)NCc2ccc(C(=O)NCc3ccccn3)cc2)c1`, the Potency entry was “inactive”.

As for `C=CCOc1ccc(/C=C2\SC(=S)N(CCC(=O)O)C2=O)cc1`, the Potency entry was “inactive”.

As for `CCOC(=O)c1ccc(NC(=O)Cn2c(=O)cc(C)c3c(C)nn(-c4cccc(F)c4)c32)cc1`, the Potency result was “inactive”.

In the case of `COc1ccc(NC(=O)COCc2cc(-c3ccco3)on2)cc1`, the Potency entry was “inactive”.

As to `COC(=O)c1sc2ncccc2c1-n1c(C)ccc1C`, the Potency result is “inactive”.

Take `O=C(c1ccc(C(F)(F)F)cc1)C1CCCN(C(=O)c2csnn2)C1` (centres undefined): the Potency entry was “inactive”.

As for `CC(=O)Nc1ccc(Nc2c3ccccc3nc3ccccc23)cc1`, the Potency is 17.8 µM (active).

In the case of `Cc1nn(-c2ccccc2)c(-n2cccc2)c1C(=O)O`, the Potency entry is “inactive”.

For the compound `O=S(=O)(NCCNS(=O)(=O)c1ccccc1)c1ccccc1`, the Potency entry is “inactive”.

Take `CCOc1ccccc1CNC(=O)c1ccc(-n2c(C)cc3c2CCC(C)C3)cc1` (centres undefined): the Potency result was “inactive”.

Turning to `CNc1ccc(-c2nc(-c3ccco3)no2)cc1[N+](=O)[O-]`, the Potency result is “inactive”.

On to `COc1ccc(Cl)cc1N(C)C(=O)c1cc2c(=O)oc3ccc(C)cc3c2s1`, for which the Potency entry is “inactive”.

As for `O=C(CSCc1cnn(-c2ccccc2)c1-n1cccc1)NCc1ccc(Cl)cc1`, the Potency entry is “inactive”.

`Cc1ccc(NC(=O)c2ccc(CN3CC(=O)N4CCCCC4C3=O)cc2)c(Cl)c1` (centres undefined): the Potency entry was “inactive”.

Turning to `Cc1ccccc1Nc1nn2c(=O)c3ccc(C(=O)NCCc4ccc(Cl)cc4)cc3nc2s1`, the Potency entry is “inactive”.

Consider `COc1ccc(-c2nc(Cn3c(=O)cc(C)c4c(C)nn(-c5ccccc5)c43)c(C)o2)c(OC)c1`, for which the Potency entry was “inactive”.

As for `COc1cc(OC)c(OC)cc1/C=C/c1nc2ccccc2c(=O)n1-c1ccc(Br)c(C)c1`, the Potency entry is “inactive”.

With `Cc1ccc(-c2cnc(NCc3ccc(C(C)C)cc3)n2C)cc1`, the Potency entry is “inactive”.

`Cc1cc(C(=O)OCC(=O)NCc2ccco2)c(C)n1-c1ccccc1`: the Potency was 22.4 µM (active).

As to `COc1ccc(-n2ccnc(NCCc3ccc(Cl)cc3)c2=O)cc1OC`, the Potency result is “inactive”.

As for `CSc1ccccc1NC(=O)CCS(=O)(=O)c1nc(-c2cccs2)cc(C(F)(F)F)n1`, the Potency result is “inactive”.

As to `Cc1cc(C)c(OCC(=O)N/N=C/c2ccco2)c(C)c1`, the Potency result is “inactive”.

Consider `COc1ccccc1N1CC(C(=O)Nc2nnc(SCC(=O)NC(C)C)s2)CC1=O` (centres undefined), for which the Potency entry was “inactive”.

Turning to `CCC(=O)N1c2ccccc2CC1C(=O)N1CCN(c2cccc(OC)c2)CC1` (centres undefined), the Potency entry is “inactive”.

Regarding `Cc1ccc(C)c(Oc2c(C(F)(F)F)oc3c(CN4CCN(C)CC4)c(O)ccc3c2=O)c1`, the Potency entry was “inactive”.

As for `CCN1CCN(c2ncnc3c2cnn3-c2ccc(C)c(C)c2)CC1`, the Potency entry is “inactive”.

Turning to `COc1ccc(-c2nn(-c3ccccc3)cc2/C=C2/SC(=S)N(CCCC(=O)O)C2=O)c(C)c1`, the Potency entry is “inactive”.

With `O=C(Nc1nnc(C2CC(=O)N(c3ccc(Cl)cc3)C2)s1)c1ccco1` (centres undefined), the Potency entry was “inactive”.

Regarding `COc1ccc(-c2c(C)c3ccc(O)c(CN4CCCC4)c3oc2=O)cc1OC`, the Potency result is “inactive”.

With `Cc1ccc(C(=O)NNC(=O)c2cc3cc4ccccc4nc3s2)cc1`, the Potency is 50.1 µM (active).

For the compound `COc1cc(OC)cc(-c2nnc(SCC(=O)Nc3ccc(C(=O)O)cc3)s2)c1`, the Potency entry was “inactive”.

As to `CCNC(=S)N1CCC(c2nc3cc(C)c(C)cc3[nH]2)CC1`, the Potency result was “inactive”.

Turning to `COc1ccccc1N1CC(C(=O)Nc2ccc(S(=O)(=O)N3CCOCC3)cc2)CC1=O` (centres undefined), the Potency was 79.4 µM (active).

Turning to `Cc1cccc(N2CCN(C(=O)c3cccc(S(=O)(=O)N4CCc5ccccc5C4)c3)CC2C)c1` (centres undefined), the Potency entry is “inactive”.

With `COc1cccc(NC(=O)CSc2cc(=O)n(C)c3ccc(Cl)cc23)c1`, the Potency entry is “inactive”.

`COc1cc([C@H](Cc2ccccc2)NC(C)=O)oc(=O)c1`: the Potency was 17.8 µM (active).

As to `CCOC(=O)C1CCN(c2ncnc3c2c(-c2ccccc2)cn3-c2cccc(C)c2)CC1`, the Potency result is “inactive”.

As to `O=C(Nc1ccc2nc(SCC(=O)N3CCCc4ccccc43)sc2c1)c1ccc(F)cc1`, the Potency entry was “inactive”.

Consider `COC(=O)c1ccc(NC(=O)CSc2n[nH]c(-c3ccccc3)n2)cc1`, for which the Potency entry is “inactive”.

As to `CCC(=O)Nc1ccc2nn(-c3ccc(F)cc3)nc2c1`, the Potency result was “inactive”.

In the case of `CCOC(=O)c1ccc(-c2ccc(/C=C(\C#N)C(=O)Nc3ccc(OCC)cc3)o2)cc1`, the Potency result is “inactive”.

Turning to `COc1ccc(C2Sc3ccccc3NC3=C2C(=O)c2ccccc23)c(OC)c1OC` (centres undefined), the Potency result was “inactive”.

In the case of `Cc1coc2c(O)cc3c(c12)OC1(N2CCCCC2)C(=O)NCCCC31` (centres undefined), the Potency is 50.1 µM (active).

`CCOC(=O)c1ccc(N2C(=O)c3n[nH]c(C)c3C2c2ccc(O)c(OC)c2)cc1` (centres undefined): the Potency entry was “inactive”.

For the compound `CN1C(=O)/C(=C/c2ccco2)SC1=Nc1cccc(C(=O)O)c1`, the Potency is 17.8 µM (active).

With `CCOC(=O)C1CCN(C(=O)CSc2c3c(nc4ccc(Cl)cc24)CCCC3)CC1`, the Potency result is “inactive”.

`COc1ccc(OCC(=O)Nc2ccc(NC(=O)c3ccco3)c(C)c2)cc1`: the Potency result is “inactive”.

Regarding `COc1ccc(S(=O)(=O)/N=C2\C=C(NS(=O)(=O)c3ccccc3)C(=O)c3ccccc32)cc1`, the Potency was 79.4 µM (active).

Take `O=C(NNC(=O)c1cc2c(s1)CCCC2)c1ccccc1`: the Potency entry is “inactive”.

As to `Cn1c2ccccc2c(=O)c2c(=O)n(Cc3ccco3)c(COc3ccccc3)nc21`, the Potency result is “inactive”.

In the case of `COc1ccc(NS(=O)(=O)c2cc3c4c(c2)CC(=O)N4CCC3)cc1Cl`, the Potency entry is “inactive”.

For the compound `O=C1CSC(=S)N1c1ccc(O)cc1`, the Potency entry is “inactive”.

As to `COc1ccc(N2CCN(C(=O)C3CCN(S(=O)(=O)c4ccc(C)cc4)CC3)CC2)cc1`, the Potency entry is “inactive”.

In the case of `COc1cccc(NC(=O)Nc2ccc3c(c2)N(C)C(=O)c2ccccc2S3)c1`, the Potency result is “inactive”.

Regarding `CCOc1nc(NCCN2CCOCC2)nc(Nc2ccc(C)cc2)n1`, the Potency entry is “inactive”.

Consider `Cc1ccc(NC(=O)c2ccc3[nH]c(C)cc(=O)c3c2)c(C)c1`, for which the Potency result was “inactive”.

Take `Cc1sc(C2C(C#N)=C(N)N(c3cccc(Cl)c3)C3=C2C(=O)CCC3)cc1CN1CCOCC1` (centres undefined): the Potency entry was “inactive”.

Take `CCCS(=O)(=O)Nc1cccc(-c2cn3ccsc3n2)c1`: the Potency result is “inactive”.

For the compound `Cc1nc2c(-c3ccc(F)cc3)c(C)nn2c(C)c1CCC(=O)NCc1ccco1`, the Potency entry was “inactive”.

Turning to `COc1cc(/C=C2/SC(=S)N(Cc3ccccc3)C2=O)cc(OC)c1O`, the Potency was 14.1 µM (active).

For `CCOc1cc(C2C(C(=O)OC)=C(C)NC3=C2C(=O)c2ccccc23)ccc1O` (centres undefined), the Potency entry was “inactive”.

`COc1cccc2c(C)c(C(=O)O)[nH]c12`: the Potency is 50.1 µM (active).

For the compound `Cc1nnc(SCC(=O)NC2CCCC2)s1`, the Potency result is “inactive”.

Turning to `Cc1ccccc1NC(=O)CN1C(=O)C(C)(C)c2ccccc21`, the Potency entry is “inactive”.

`Cc1cc(C)cc(NS(=O)(=O)c2ccc3[nH]cc(C(=O)N4CCCCC4)c(=O)c3c2)c1`: the Potency entry was “inactive”.

For the compound `CC(C)CNC(=O)COC(=O)/C=C/c1ccccc1[N+](=O)[O-]`, the Potency entry was “inactive”.

As for `Nc1nc(NCC(=O)O)nc(N2CCCCCC2)c1[N+](=O)[O-]`, the Potency result is “inactive”.

Turning to `Cc1cccc(C(=O)NCCc2nc3ccccc3n2Cc2ccccc2Cl)c1`, the Potency entry is “inactive”.

Turning to `CCc1ccc(NC(=O)COC(=O)c2cccs2)cc1`, the Potency result was “inactive”.
